The nature of test [1]: Primary qHTS for inhibitors of nuclear receptor binding SET domain protein 2 (NSD2) in an isogenic RCH-ACV NSD2 p.E1099K mutant (9B) (AID 1645876). For orientation: In qHTS, concentration-response curves come from the screen itself.
Test [2] can be described thus: Primary qHTS for inhibitors of nuclear receptor binding SET domain protein 2 (NSD2) in an RCH-ACV wild type WT cells (2C) (AID 1645877).

Inconclusive results are not listed. Entries that show only a call come without a potency. Activity calls are given as the source filed them. Calls follow the shape of the dose curve; as a rule, active = well fitted curve in the direction sought with a large enough effect; inconclusive = small, poorly fitted or top-dose-only effect, or another doubt; inactive = no such curve, though single readings can be large; an effect the other way counts as inactive or inconclusive.

The values that follow come from PubChem BioAssay (NCATS).
Also: nearly all actives have a fitted effect of over 70% in size.

`COc1cc(/C=C/C(=O)O[C@H]2[C@H](OC(=O)/C=C/c3cc(OC)c(O)c(OC)c3)O[C@H](CO[C@@H]3O[C@H](CO)[C@@H](O)[C@H](O)[C@H]3O)[C@@H](O)[C@@H]2O)ccc1O`: the Potency entry in test [1] and in test [2] was “inactive” in each case.

As to `C=CC1(C)CC(O)C2(CCC3C(C)(C(=O)O)CCCC3(C)C2=O)C1` (stereo not drawn), the Potency entry in test [1] and in test [2] was “inactive” each time.

Take `C=C[C@H]1[C@H](O[C@@H]2O[C@H](CO)[C@@H](O)[C@H](O)[C@H]2O)OC=C(C(=O)OC)[C@H]1C[C@@H]1N[C@H](C(=O)O)Cc2c1[nH]c1ccccc21`: the Potency entry in test [1] and in test [2] was “inactive” each time.

Take `CC(C)c1cc2c(c(O)c1O[C@@H]1O[C@H](CO)[C@@H](O)[C@H](O)[C@H]1O)CC1(O)CCC(O)C(C)(C)C1CC2` (stereo partly drawn): the Potency result in test [1] and in test [2] was “inactive” in each case.

Consider `N#CC1C(=O)Nc2scc(-c3ccc(-c4ccccc4O)cc3)c2C1=O` (stereo not drawn), for which the Potency entry in test [1] and in test [2] was “inactive” each time.

Take `COc1cc(COC2OC(CO)C(O)C(O)C2O)cc(OC)c1O` (stereo not drawn): the Potency result in test [1] and in test [2] was “inactive” each time.

Take `CN1C(=O)c2ccccc2-n2c(nc3ccccc3c2=O)/C1=C/c1ccccc1`: the Potency result in test [1] and in test [2] was “inactive” throughout.

`CC(C)C(C#N)O[C@@H]1O[C@H](CO[C@@H]2OC[C@](O)(CO)[C@H]2O)[C@@H](O)[C@H](O)[C@H]1O` (stereo partly drawn): the Potency entry in test [1] and in test [2] was “inactive” in each case.

For `C1CCN2CC3C[C@@H](CN4CCCC[C@@H]34)[C@H]2C1`, the Potency entry in test [1] and in test [2] was “inactive” in each case.

As to `C[C@@H]1O[C@@H](OC[C@H]2O[C@@H](OCCc3ccccc3)[C@H](O)[C@@H](O)[C@@H]2O)[C@H](O)[C@H](O)[C@H]1O`, the Potency result in test [1] and in test [2] was “inactive” in each case.

For `COc1cc(C(O)C(CO)Oc2ccc(CCCO[C@@H]3O[C@@H](C)[C@H](O)[C@@H](O)[C@H]3O)cc2OC)ccc1O` (stereo partly drawn), the Potency result in test [1] and in test [2] was “inactive” throughout.

Turning to `OCCc1ccc(O[C@@H]2O[C@H](CO)[C@@H](O)[C@H](O)[C@H]2O)c(O)c1`, the Potency result in test [1] and in test [2] was “inactive” throughout.

`C=C1C2=CC(O)C(C)C1(C)CC/C(C)=C/CCC1(C)OC1C2=O` (stereo not drawn): the Potency result in test [1] and in test [2] was “inactive” throughout.

Regarding `C=C1CCC(OC(C)=O)C2(C)CC3(O)OC(=O)C(C)=C3CC12` (stereo not drawn), the Potency entry in test [1] and in test [2] was “inactive” each time.

For the molecule `C=C1CC2[C@]3(C)C(=C(O)C(=O)[C@@]2(C)[C@]2(C(=O)OC)C(=O)C(C)OC(=O)[C@@]12C)C(C)(C)C(=O)CC3O` (stereo partly drawn), the Potency result in test [1] and in test [2] was “inactive” each time.

In the case of `CC(=O)O[C@@H]1C[C@@]23C[C@@]24CC[C@H](OC2OC[C@@H](O)[C@H](O)[C@H]2O)C(C)(C)[C@@H]4CC[C@H]3[C@]2(C)CC3OC4(C[C@@H](C)C3[C@@]12C)OCC1(C)OC14` (stereo partly drawn), the Potency result in test [1] and in test [2] was “inactive” each time.

`CCC1CC2C(C)=CC3CCCCC3C2(C)C2(OC(=O)C(C)(O)OC2=O)O1` (stereo not drawn): the Potency entry in test [1] and in test [2] was “inactive” in each case.

With `NS(=O)(=O)NCCNc1nonc1C(=Nc1ccc(F)c(Br)c1)NO`, the Potency entry in test [1] and in test [2] was “inactive” in each case.

As to `C=C(C(=O)O)C1CCC(C)C2CCC(=O)OC2(C)C1` (stereo not drawn), the Potency entry in test [1] and in test [2] was “inactive” in each case.
